The supplement of paper PMC10338343
± gives the standard deviation.

Experiments:
[1] = test system: MILI (PIWIL2) piRISC loaded with L1MC piRNA (26 nt); assay: pre-steady-state target cleavage rate (min^-1); guide: L1MC piRNA 5'p-UAACUAAAUACUAUGCAAGCUGUAGG; higher = faster piRNA-guided slicing of the target
Method in brief: (§1)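 Cleave-'n-Seq: 1 nM active affinity-purified piRISC with one synthetic guide and 0.1 nM transcribed, DNA-blocked target RNA library were mixed, with or without 500 nM GTSF1 partner protein, in HEPES–potassium acetate buffer at 33 °C for 0–8 or 0–960 min. Uncleaved targets were sequenced and normalised to depth and to weakly complementary targets, three trials were pooled, and k3 was capped at 0.0001 min^-1. The pre-steady-state cleavage rate was fitted […].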

[2] = test system: EfPiwi piRISC loaded with L1MC piRNA (26 nt); assay: pre-steady-state target cleavage rate (min^-1); auxiliary factor: 500 nM Ephydatia muelleri Gtsf1; guide: L1MC piRNA 5'p-UAACUAAAUACUAUGCAAGCUGUAGG; MIWI and MILI are mouse PIWI proteins and EfPiwi is from a freshwater sponge; tags in brackets are library labels; higher = faster piRNA-guided slicing of the target
Method in brief: as §1

[3] = auxiliary factor: 500 nM mouse GTSF1

Row | Sequence | pre-steady-state target cleavage rate [1, 3] | pre-steady-state target cleavage rate [2] | pre-steady-state target cleavage rate ([1]; auxiliary factor: none (no GTSF1))
1 | UCCUGGAUGUCCUUGCAUAGUAUUUAGAAA | 0.0838 ± 0.021 | 0.00278 ± 0.0022 | –
2 | UCCUGCUACAGCUUGCAUAGUAAUUACUUA | 0.057 ± 0.017 | 0.0026 ± 0.0026 | –
3 | UCCUCCUACAGCUUGCAUAGUUUUUACUUA | 0.036 ± 0.0086 | 0.00304 ± 0.0026 | –
4 | UCCUGGAACAGCUUGCAUAGUUUUUAGAAA | 0.0191 ± 0.007 | 0.00413 ± 0.0021 | –
5 | UCCUGGAUGUGCUUGGCAUAGUAUUUAGUUA | 0.19 ± 0.057 | 0.00458 ± 0.0029 | –
6 | UCCUCCUACAGCUUGCAUAGAUUUAGUUA | 0.00908 ± 0.0047 | 0.00442 ± 0.0029 | –
7 | UCCUGGAUGUCCUUGCAUAGUAUGUAGUUA | 0.107 ± 0.022 | 0.00374 ± 0.0037 | –
8 | UCCUGCUACAGCUUGCAUACUAUUAAGUUA | 0.0719 ± 0.018 | 0.00453 ± 0.0019 | –
9 | UCCUCCUACAGCUUGCAUAGUAUUUAUUA | 0.0949 ± 0.023 | 0.00539 ± 0.0031 | –
10 | UCCUCGUACAGCUUGCAUAGUAUUUACAAA | 0.105 ± 0.025 | 0.00271 ± 0.0024 | –
11 | UCCUGGAACAGGUUGCAUAGUAUUUAGAUA | 0.136 ± 0.025 | 0.00362 ± 0.0019 | –
12 | UCCUCCUACAGCUUCCAUUGUAUUUAGUUA | 0.0834 ± 0.015 | 0.00393 ± 0.0019 | –
13 | UCCUCCUACAGCUUGCAUACUAUUUACAAA | 0.0449 ± 0.012 | 0.0038 ± 0.0031 | –
14 | UCCUGCUACACCUUGCAUACUAUUUAGUUA | 0.0767 ± 0.022 | 0.00403 ± 0.0024 | –
15 | UCCUCCAACAGCUUGCAUAGUAUUUUGUUA | 0.108 ± 0.019 | 0.00594 ± 0.0025 | –
16 | UCCUCCUAGAGCUUCCAUAGUAUUUAGUUA | 0.0812 ± 0.025 | 0.00302 ± 0.0014 | –
17 | UCCUGCUACAGCUUGCAUAGUAUUAACUUA | 0.0306 ± 0.0076 | 0.00397 ± 0.0027 | –
18 | UCCUGGAACAGCUAGCAUAGUAUUUUGUUA | 0.154 ± 0.029 | 0.00465 ± 0.003 | –
19 | UCCUGGAUGAGGAUGCAUAGUAUUUAGAAA | 0.0101 ± 0.0046 | 0.0024 ± 0.0024 | –
20 | UCCUCCUACAGCUUGCAUAGUAUAAAGAAA | 0.0951 ± 0.023 | 0.00289 ± 0.0018 | –

Row | Sequence | pre-steady-state target cleavage rate [1, 3] | pre-steady-state target cleavage rate [2] | pre-steady-state target cleavage rate ([1]; auxiliary factor: none (no GTSF1))
21 | UCCUCCUACAGCUUGCAUAGUAUUAUCUUA | 0.105 ± 0.025 | 0.00351 ± 0.0027 | –
22 | UCCUGGUACAGCUUGCUUAGUAUUUAGAAA | 0.0808 ± 0.021 | 0.00224 ± 0.002 | –
23 | UCCUGGAUGAGCUUGCAUAGUAUUUAGCUUA | 0.104 ± 0.026 | 0.00409 ± 0.0018 | –
24 | UCCUGCUUGAGCUUGCAUAGUAUUUACAAA | 0.0564 ± 0.017 | 0.00279 ± 0.0023 | –
25 | UCCUCCUACAGGUUGCAUAGUAUUUUCAAA | 0.0497 ± 0.013 | 0.00306 ± 0.0021 | –
26 | UCCUCCUACACCUUCCAUAGUAUUUAGUUA | 0.0308 ± 0.014 | 0.00329 ± 0.0018 | –
27 | UCCUGCUACAGCUUGCAUAGUAUUUUCUAA | 0.0874 ± 0.021 | 0.00646 ± 0.0026 | –
28 | UCCUGCUACAGCUUCCAUAGUAUUUAGUAA | 0.0172 ± 0.0082 | 0.00255 ± 0.0016 | –
29 | UCCUGGAACACCUUGCAUAGUAUUAAGUUA | 0.189 ± 0.034 | 0.00303 ± 0.0027 | –
30 | UCCUGGAACAGCUUGCUUAGUAUUUAGAUA | 0.176 ± 0.017 | 0.00448 ± 0.0027 | –
31 | UCCUGCUACAGCUUGCAUACAAUUUAGUUA | – | 0.00307 ± 0.0028 | 0.00287 ± 0.0025
32 | UCCUGGAACAGCUUCCAUAGUAUUUAGUUA | 0.0612 ± 0.017 | 0.00225 ± 0.0021 | –
33 | UCCUGGUACAGCUAGCAUAGUAUUUAGAAA | 0.0357 ± 0.013 | 0.00319 ± 0.0022 | –
34 | UCCUGCUACAGCUUGCAUAGUAUUUAGAUUA | 0.135 ± 0.023 | 0.00658 ± 0.0023 | –
35 | UCCUGGUACAGCUUGCAUAGUAAUAAGUUA | 0.204 ± 0.033 | 0.00546 ± 0.0031 | –
36 | UCCUCGAUCAGCUUGCAUAGUAUUUAGAAA | 0.115 ± 0.02 | 0.00579 ± 0.0018 | –
37 | UCCUGGAUGAGCUUGCAUAGUAUUUACAAA | 0.0638 ± 0.018 | 0.00416 ± 0.0028 | –
38 | UCCUGGAACAGCUUGCAUUGUAUUUAGAUA | 0.149 ± 0.019 | 0.00313 ± 0.0017 | –
39 | UCCUCCUACAGCUUGCAUAGUAAAAACAAA | 0.0836 ± 0.022 | 0.00389 ± 0.0036 | –
40 | UCCUGCUACAGGUUGCAUAGUAUUUAGAAA | 0.0337 ± 0.011 | 0.00261 ± 0.0014 | –

Row | Sequence | pre-steady-state target cleavage rate [1, 3] | pre-steady-state target cleavage rate [2] | pre-steady-state target cleavage rate ([1]; auxiliary factor: none (no GTSF1))
41 | UCCUGCUACAGCUUGCAUAGCAUUUAGUUA | 0.141 ± 0.022 | 0.00521 ± 0.0016 | –
42 | UCCUGGAACAGCUUGCAUAGUAAUUAGUAA | 0.108 ± 0.015 | 0.00418 ± 0.0019 | –
43 | UCCUGCUACAGCUUGCAUACUAUUUAGAUA | 0.0214 ± 0.0094 | 0.00382 ± 0.002 | –
44 | UCCUCGAUCAGCUUGCAUAGUAUUUUCAAA | 0.0652 ± 0.014 | 0.00433 ± 0.0023 | –
45 | UCCUGCUUCAGCUUGCAUAGUAUUUACAAA | 0.212 ± 0.047 | 0.00462 ± 0.0025 | –
46 | UCCUGGAACAGGAUGCAUAGUAUUUAGAAA | 0.0732 ± 0.017 | 0.00257 ± 0.0016 | –
47 | UCCUGGAACAGCUUGCAUAGUUUUUAGAUA | 0.0168 ± 0.0068 | 0.00205 ± 0.0016 | –
48 | UCCUGGAACAGCUUGCUUAGUAUUAAGUUA | 0.179 ± 0.026 | 0.00237 ± 0.002 | –
49 | UCCUGCUACAGCUUGCAAAGUAUAUAGUUA | 0.0886 ± 0.016 | 0.00379 ± 0.0026 | –
50 | UCCUCCUACAGCUUGCAUAGGAUUUAGUUA | 0.0118 ± 0.0044 | 0.0113 ± 0.0028 | –
51 | UCCUGCUAAAGCUUGCAUAGUAUUUAGUUA | 0.177 ± 0.035 | 0.00411 ± 0.0014 | –
52 | UCCUGGAACAGCUUGCAAAGUAUUUAGAAA | 0.166 ± 0.038 | 0.00418 ± 0.002 | –
53 | UCCUCCAACAGCUUGCAUAGUAUUUACUUA | 0.122 ± 0.022 | 0.00475 ± 0.0037 | –
54 | UCCUGGAACACGUUGCAUAGUAUUUAGUAA | 0.254 ± 0.036 | 0.00365 ± 0.0034 | –
55 | UCCUGCUACAGCUAGCAUAGUAUUUUGUUA | 0.244 ± 0.031 | 0.0057 ± 0.0021 | –
56 | UCCUCGAACAGCUUGCAUAGUAUUUACAAA | 0.0992 ± 0.021 | 0.00433 ± 0.0025 | –
57 | UCCUCCUACAGCUUGCAUAGUUUUUUCAAA | 0.0513 ± 0.014 | 0.00481 ± 0.0034 | –
58 | UCCUGGAUGAGCUUGCAUAGUAAUUAGAUA | 0.0197 ± 0.0088 | 0.00341 ± 0.0028 | –
59 | UCCUGGAUCAGCUUGCAUAGUAUUUUCAUA | 0.0451 ± 0.011 | 0.00263 ± 0.0022 | –
60 | UCCUGGAUCAGCUUGCAUAGUUUUUAGAUA | 0.0159 ± 0.0066 | 0.00428 ± 0.0026 | –
